# In the supplement of paper PMC10338343:
# ± gives the standard deviation.
# Test system: MILI (PIWIL2) piRISC loaded with L1MC piRNA (26 nt)
# Assay: pre-steady-state target cleavage rate (min^-1); guide: L1MC piRNA 5'p-UAACUAAAUACUAUGCAAGCUGUAGG; MIWI and MILI are mouse PIWI proteins and EfPiwi is from a freshwater sponge; tags in brackets are library labels; higher = faster piRNA-guided slicing of the target
# Conditions: auxiliary factor: 500 nM mouse GTSF1
# Procedure, shortened: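 Reactions were run for 0–8 or 0–960 min at 33 °C in HEPES–potassium acetate buffer, combining 1 nM active affinity-purified piRISC with one synthetic guide, […] transcribed, DNA-blocked target RNA library and, in some cases, 500 nM GTSF1 partner protein. Sequencing of uncleaved targets followed, with normalisation to depth and to weakly complementary targets. Three trials were pooled, k3 was capped at 0.0001 min^-1, and the pre-steady-state cleavage rate was taken from a burst-and-steady-state fit.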
# 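Further: 1 nM active piRISC with 0.1 nM target library at 33 °C single turnover.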
row,Sequence,pre-steady-state target cleavage rate
1,UCCUGGAUGUCCUUGCAUUGUAUUUUGUUA,0.0388 ± 0.013
2,UCCUGGAUGUGCUUGCAUAGUAAUUAGUAA,0.0721 ± 0.018
3,UCCUGGAUGUCGUUGCAUAGAAUUUAGUUA,0.00458 ± 0.0035
4,UCCUGGUACAGCUUGCAUUGUAUUUACUUA,0.05 ± 0.015
5,UCCUGGAUGAGCUUGCAUAGUAUUAUCAAA,0.00461 ± 0.0034
6,UCCUGGAUCAGCUUGCAUAGUUAAAUCAAA [g10:g22:cont:t1A],0.00426 ± 0.0036
7,UCCUGGAACAGCUUGCAAUGUAUUUAGAAA,0.0719 ± 0.018
8,UCCUGGAUGUCGAACGUAUGUAUUUUGUAA,< 0.0001
9,UCCUGGAACUCCUUGCAUAGUAUUUACAAA,0.241 ± 0.061
10,UCCUGGAUCAGCUUGGUAAGUAUUUAGUAA,0.0371 ± 0.011
11,UCCUGGAUGUCCUUCCAUAGUAUUUAGUUA,0.0223 ± 0.008
12,UCCUGGAUCAGCUUGCAUAGUAUAAAGAAA,0.0366 ± 0.01
13,UCCUGGAACAGCUACGAUAGUAUUUAGUAA,0.142 ± 0.02
14,UCCUGGAUCAGCUUGCAUACUAUUUAGAAA,0.0141 ± 0.0069
15,UCCUCCUACAGCAACCAUAGUAUUUAGUAA,0.255 ± 0.043
16,UCCUCCUACAGCUUGCUAUGUAUUUAGAAA,0.00902 ± 0.0042
17,UCCUGGAUGAGCUUGCAUAGUAUAUAGAAA,0.00651 ± 0.005
18,UCCUGGUACAGCUUGCAUAGGAUUUAGUUA,0.00737 ± 0.0052

row,Sequence,pre-steady-state target cleavage rate
1,UCCUGGAACACGUUGCAUAGUAUUUAGAAA,0.187 ± 0.034
2,UCCUGGAUCAGCUUGCAUAGUAUUUACUAA,0.0285 ± 0.011
3,UCCUGGAACAGCAACCAUAGUAUUUAGAAA,0.018 ± 0.0072
4,UCCUGGAUCAGCUUGCAUAGUAAAUUCAAA,0.0136 ± 0.0055
5,UCCUGGAUGUGCUUGCAUAGUAAUUACUUA,0.00537 ± 0.0033
6,UCCUGCUACAGCUUGCAUUCAAUUUAGUUA,0.00485 ± 0.0037
7,UCCUGGAUGUCCUUGCAUAGUAUUUAGUGUA,0.0384 ± 0.012
8,UCCUGGAUGAGCUUGCAUAGUUUUUACUUA,0.00548 ± 0.0051
9,UCCUGGAUGUGCUUCGAUAGUAUUUAGUUA,0.0415 ± 0.0078
10,UCCUGGAUCAGCUUGCAUUCUAUUUAGUAA,0.0151 ± 0.0057
11,UCCUGGAUGUGCUUGCUUAGUAUUUACUUA,0.0644 ± 0.015
12,UCCUGGUACUCGUUGCAUAGUAUUUAGUAA,0.0635 ± 0.029
13,UCCUGCUACAGCUUGCUUAGUAUUUACAAA,0.0114 ± 0.0054
14,UCCUGGAUGUCGAUGACAUAGUAUUUAGUUA,0.015 ± 0.0059
15,UCCUGGAUGUCCUUGCAUAGUAUUUUCAAA,0.023 ± 0.0094
16,UCCUGGUACAGCUUGGUAAGUAUUUAGAAA,0.0185 ± 0.0092
17,UCCUGGAACAGCUUGCAUAGUAUUAACAAA,0.104 ± 0.029
